Experimental data: paper PMC4336329 (PLoS ONE, 2015)
The campaign covered roughly 310,000 compounds. About 14,000 (4.5%) showed an effect of 50% or more. Effects have a minus sign here. Many of the other results were omitted from the sample, so strong results are more common in it than they were.

target: human ether-à-go-go-related gene (hERG) potassium channel (human, UniProt Q12809); test: primary screen, population patch clamp on CHO cells stably expressing hERG; higher = less effect of the substance
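Also: peak tail current of the secondary pulse compared with the same well before compound.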

human ether-à-go-go-related gene (hERG) potassium channel, sequence (Q12809 whole entry, looked up): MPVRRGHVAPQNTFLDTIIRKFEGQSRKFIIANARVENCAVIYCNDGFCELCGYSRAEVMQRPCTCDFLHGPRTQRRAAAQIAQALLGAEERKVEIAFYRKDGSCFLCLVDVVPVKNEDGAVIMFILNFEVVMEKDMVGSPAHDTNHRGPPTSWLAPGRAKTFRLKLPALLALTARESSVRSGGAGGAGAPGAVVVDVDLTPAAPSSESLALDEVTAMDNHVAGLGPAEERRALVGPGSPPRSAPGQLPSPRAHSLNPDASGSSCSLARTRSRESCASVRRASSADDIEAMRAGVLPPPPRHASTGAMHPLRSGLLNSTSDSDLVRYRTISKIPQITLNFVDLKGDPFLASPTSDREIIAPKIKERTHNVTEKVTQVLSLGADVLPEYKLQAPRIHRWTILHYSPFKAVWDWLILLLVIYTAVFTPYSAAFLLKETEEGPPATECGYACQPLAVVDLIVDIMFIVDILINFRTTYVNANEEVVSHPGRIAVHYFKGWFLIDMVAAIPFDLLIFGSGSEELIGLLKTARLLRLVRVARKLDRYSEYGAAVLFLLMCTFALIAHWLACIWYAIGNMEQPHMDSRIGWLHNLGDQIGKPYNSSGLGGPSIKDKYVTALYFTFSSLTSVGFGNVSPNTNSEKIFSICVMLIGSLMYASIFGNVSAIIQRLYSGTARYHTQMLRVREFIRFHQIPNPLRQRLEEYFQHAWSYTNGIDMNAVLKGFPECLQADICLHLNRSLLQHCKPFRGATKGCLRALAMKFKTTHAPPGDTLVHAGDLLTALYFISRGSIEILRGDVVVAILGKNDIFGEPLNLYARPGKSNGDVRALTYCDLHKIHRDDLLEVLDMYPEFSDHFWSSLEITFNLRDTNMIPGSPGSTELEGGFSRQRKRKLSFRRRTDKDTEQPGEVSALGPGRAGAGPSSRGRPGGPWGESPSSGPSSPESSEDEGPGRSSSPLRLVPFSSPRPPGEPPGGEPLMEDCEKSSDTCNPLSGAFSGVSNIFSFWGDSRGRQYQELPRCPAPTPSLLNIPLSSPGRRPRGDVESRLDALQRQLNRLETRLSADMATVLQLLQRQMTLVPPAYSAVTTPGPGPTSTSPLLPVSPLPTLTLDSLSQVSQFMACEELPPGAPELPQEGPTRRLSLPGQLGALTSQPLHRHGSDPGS

Row | SMILES | hERG current change (%, negative = inhibition) at 10uM [%]
1 | COc1ccc(C2CC(c3ccc(F)cc3)n3nc(NS(C)(=O)=O)nc3N2)cc1 (stereo not shown) | 8.06
2 | COc1ccc(C2CC(c3ccc(Br)cc3)=NN2C(=O)CN2CCCC2)cc1 (stereo not shown) | -68.1
3 | COc1ccccc1COn1c(=O)c(-c2ccco2)[n+]([O-])c2ccccc21 | 5.96
4 | CC(NC(=O)CN1CCCC1)c1ccccc1 (stereo not shown) | 21
5 | Cc1ccc(CSCCNC(=O)CSCc2ccc([N+](=O)[O-])cc2)cc1 | -71.4
6 | O=C(CCc1nc(-c2ccccc2)no1)NCc1ccccc1CN1CCOCC1 | -10.5
7 | Cc1nc2sc3c(c2c(=O)n1/N=C/c1ccco1)CCCC3 | 16.8
8 | O=C(Nc1ccccc1Cl)c1cnccn1 | 2.9
9 | COC(=O)C1=C(N)Oc2cc(C)n(CCCn3ccnc3)c(=O)c2C1c1ccc(Cl)cc1 (stereo not shown) | -59.8
10 | CCCCNC(=O)c1cn(CC)c2cc(N3CCN(C(=O)c4ccco4)CC3)c(F)cc2c1=O | -33.8
11 | CCCc1cc(-n2ccnc2C)n2c(nc3ccccc32)c1C#N | 0.616
12 | COc1ccc(-c2[nH]c(-c3ccc4c(c3)OCO4)nc2-c2ccccc2)cc1 | 1.88
13 | O=C(c1cccs1)N1CCCC(c2nc(-c3ccc(F)cc3)no2)C1 (stereo not shown) | -51.7
14 | NC(=O)CSc1nnc(NC(=O)c2cccc(S(=O)(=O)N3CCCCC3)c2)s1 | 25.3
15 | OCCOCCn1c(C(CO)Nc2nc(-c3ccc(F)cc3)cs2)nc2ccccc21 (stereo not shown) | -29.4
16 | CCc1cccc(NC2c3ccccc3C(=O)N2c2cccnc2)c1 (stereo not shown) | -10.2
17 | O=S(=O)(c1ccccc1)N1CCC(n2nnc3cc(F)ccc32)CC1 | -27.7
18 | CC1CC(C)CN(CCCNC(=O)c2ccc(CS(=O)(=O)Cc3cccc(Cl)c3)o2)C1 (stereo not shown) | -69.1
19 | O=C(c1ccco1)N1CCN(C(=O)c2ccccc2[N+](=O)[O-])CC1 | 22.4
20 | Cc1noc(C)c1-c1nnc(-c2ccc(C(F)(F)F)cc2)o1 | 4.76

Row | SMILES | hERG current change (%, negative = inhibition) at 10uM [%]
21 | CCn1c(SCC(=O)C(C)(C)C)nnc1-c1cccnc1 | -0.363
22 | COc1cccc(NC(=O)CSc2nc3ccccc3c(=O)n2C)c1 | -7.76
23 | CCc1nnc(NC(=O)CSc2nnc(C(C)NC(=O)c3ccccc3)n2C)s1 (stereo not shown) | 29.3
24 | CCC(=O)c1ccc(OCC(O)CN2CCN(S(=O)(=O)N3CCCCC3)CC2)cc1 (stereo not shown) | -55.1
25 | Cc1cc(C)nc(/N=C(\N)Nc2cccc(OCc3ccccc3)c2)n1 | -74.1
26 | Cc1nn(-c2ccccc2)c(C)c1/C=N/NC(=O)CSc1nnc(-c2ccccc2)n1-c1ccc(Cl)cc1 | 5.46
27 | Cc1ccc(/C=C(\NC(=O)c2ccccc2)C(=O)NCCc2ccccn2)o1 | -12.8
28 | Cn1cc(S(=O)(=O)N2CCCC2)cc1C(=O)N1CCN(c2ccccc2)CC1 | -35.8
29 | COc1cccc2sc(N(CCN(C)C)C(=O)/C=C/c3cccs3)nc12.Cl | -41.5
30 | COc1ccccc1Nc1nc(N)nc(CN2CCN(c3ccccc3F)CC2)n1 | -35.9
31 | COc1ccccc1CNC(=O)Cn1cccc1C(=O)c1ccccc1 | 8.74
32 | COc1ccc(NC(=O)CCN2CCN(C/C=C/c3ccccc3)CC2)cc1 | -77.3
33 | Cc1ccc(C(=O)Nc2ccccc2C(=O)NCc2ccccc2)cc1 | 5.63
34 | Cc1cccc(N2CCN(C(=O)c3ccc(CS(=O)Cc4cccc(Cl)c4)o3)CC2)c1C (stereo not shown) | -13.5
35 | CNC(=O)CSCc1c(F)cccc1Cl | 17.8
36 | COc1ccc(N2CCN(C(=O)Cc3ccc(OC)c(OC)c3)CC2)cc1 | 6.38
37 | C(=C\c1ccco1)/c1nc2ccccc2[nH]1 | 8.91
38 | COc1ccc(S(=O)(=O)NCC(=O)N(CC(=O)NCc2ccco2)Cc2ccc(F)cc2)cc1 | 1.94
39 | COc1ccc(CNCC(O)(c2ccccc2)c2ccc(F)cc2)cc1 (stereo not shown) | -73.3
40 | COc1ccc(CCNC(=O)c2nnc(CS(=O)(=O)c3ccccc3)o2)cc1OC | -6.44

Row | SMILES | hERG current change (%, negative = inhibition) at 10uM [%]
41 | Cc1ccc(NC(=O)c2ccc(Br)o2)cc1S(=O)(=O)N(C)C | -54.7
42 | Cc1ccc2cc(CNC(C)(C)C)c(=O)[nH]c2c1 | -19
43 | O=C(CN1Cc2ccccc2C1=O)Nc1ccc2c(c1)OCCO2 | 3.26
44 | C=CCn1c(=O)/c(=C/c2ccc(O)cc2)s/c1=C(/C#N)c1nnc2n1CCCCC2 | -16.6
45 | CCC(=O)N1CCN(c2ccc(Cl)cc2NC(=S)NC(=O)c2ccco2)CC1 | -0.88
46 | CCN(CCN1CCCC1)C(=O)c1cc(COc2ccccc2SC)on1 | -32.1
47 | CCCCNC(=O)N1CCN(c2ccccc2OCC)CC1 | -0.115
48 | O=S(=O)(c1cccc(F)c1)N1CCC(CO)(Cc2cccc(F)c2)CC1 | -18.2
49 | Cc1ccccc1OCC(=O)OCC(=O)NCc1cccs1 | 1.72
50 | Cc1oc2nc(SCC(=O)NC3CCCCC3)nc(N)c2c1C | -14.8
51 | Cc1cccc(C(=O)NCC(=O)N2CC=C(c3ccccc3)CC2)c1 | -40.9
52 | O=C(Nc1ccc(-c2nc3ccc(NC(=O)c4cccs4)cc3[nH]2)cc1)c1cccs1 | 18.1
53 | COc1ccc(C(CNC(=O)COc2ccccc2OC)N2CCCCC2)cc1 (stereo not shown) | -19.5
54 | COc1ccc(NC(=O)c2cc(S(=O)(=O)Nc3ccc(OC)cc3)cs2)cc1 | -3.01
55 | CCOC(=O)Cc1cc(=O)n(-c2nc3ccccc3s2)[nH]1 | 5.12
56 | O=C(COc1ccc(Cl)cc1)NCc1n[nH]c(=O)c2ccccc12 | -13
57 | CC1(C)CC(=O)C2=C(C1)NC(=O)NC2c1ccccc1 (stereo not shown) | 21.7
58 | FC(F)(F)c1ccccc1CNCc1ccc2c(c1)OCO2 | 0.962
